This is a sample that favours compounds with a hit; in the whole collection about 3.9% have one here.
Peg3 prom inh = reduces Peg3 promoter-driven luciferase expression in HeLa. HeLa PEG-Prom luciferase reporter, luminescence, overnight. inhibition, % at 20 µM. 1.7% of 360,000 active. AID 588405;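 active means inhibition of at least 50% at 20 µM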
CF NFkB block = cystic fibrosis NF-kB activation inhibition; KKLEB NF-kB-GFP reporter, PAF-induced, GFP fluorescence overnight; 0.86% of 360,000 active; inhibition, % at 5 µM;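 active means at least 50% inhibition at 5 µM, scaled per plate between neutral and stimulator controls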;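 further: PAF is a Pseudomonas aeruginosa culture filtrate used as stimulus; plate controls were PAF-stimulated DMSO wells for no effect and unstimulated DMSO wells for full effect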
TROY signal inh = blocks TROY-dependent signaling in reporter cells. inhibition, % at 10 µM. 0.98% of 360,000 active. Q293 LMP1-TROYcd NF-kB luciferase reporter, 4 h. AID 1347056;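 active means compounds whose plate-normalised and pattern-corrected inhibition of the luciferase reporter signal at the single screening dose is 50% or more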
KKLEB tox = CF airway cell cytotoxicity counter-screen. KKLEB CF airway cells viability, ATPlite luminescence, overnight; active compounds read low; cells stimulated with P. aeruginosa culture filtrate. AID 602141. 0.36% of 360,000 active. activity change (cytotoxicity), % at 5 µM;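 active means corrected activity change at or below -50% at 5 µM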
TWEAK Fn14 block = TWEAK-Fn14 signaling inhibition. inhibition, % at 10 µM. AID 1159606. TWEAK-stimulated Fn14 reporter cells, luciferase luminescence, 8 h. 2% of 360,000 active; in the data active means inhibition above about 50%
HIF-2a block = HIF-2a inhibition; inhibition, % at 18.8 µM; 0.72% of 360,000 active; 786-0 RCC cells HIF-2a reporter, luciferase luminescence, overnight;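 active means inhibition of the luminescence signal of 40% or more relative to plate controls, in a single-dose primary screen at 18.75 µM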
HIF-2a inh conf = HIF-2a inhibition, single concentration confirmation; inhibition, % at 18.8 µM; 56% of 1,800 active; shares compounds with HIF-2a block; AID 651580; 786-0 RCC cells, HIF-2a luciferase reporter luminescence, overnight;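 active means mean inhibition across four replicates of at least 40 percent at the single tested concentration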
HIF-1a cs = HIF-1a inhibition counter-screen for HIF-2a hits; MiaPaCa-2 HIF-1a luciferase reporter, desferoxamine, overnight; shares compounds with HIF-2a block; AID 651589; 72% of 1,800 active; inhibition, % at 18.8 µM;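 active means mean inhibition of the reporter signal across four replicates at the single tested dose of 50% or more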
Starred values were filed as active, the others as inactive.

`COc1ccc(C(=O)/C=C2/C(=O)Nc3ccccc32)cc1OC` gave Peg3 prom inh 30, CF NFkB block 23, TROY signal inh 8, KKLEB tox -11, TWEAK Fn14 block -12, HIF-2a block 40*, HIF-2a inh conf 42* and HIF-1a cs 44.
`COc1ccc(NC(=O)c2cc(-c3cc(F)ccc3OC)n[nH]2)cc1OC` gave Peg3 prom inh -31, CF NFkB block 11, TROY signal inh -32, KKLEB tox -1, TWEAK Fn14 block -26 and HIF-2a block -18.
For Cc1cccc(C)c1Nc1nnc(SCC(=O)Nc2cc(S(=O)(=O)N3CCCCC3)ccc2Cl)s1 the results were Peg3 prom inh 17, CF NFkB block -8, TROY signal inh 25, KKLEB tox 0, TWEAK Fn14 block 12 and HIF-2a block 19.
CNC(=O)COC(=O)/C=C/c1cn(-c2ccccc2)nc1-c1ccc2c(c1)OCCO2 was read as Peg3 prom inh 8, CF NFkB block 10, TROY signal inh 0, KKLEB tox -5, TWEAK Fn14 block 8 and HIF-2a block 15.
For Cc1cc(C(=O)COC(=O)c2ccc3c(c2)OCO3)c(C)n1Cc1cccs1 the results were Peg3 prom inh -291, CF NFkB block -1, TROY signal inh -6, KKLEB tox 1, TWEAK Fn14 block 21 and HIF-2a block -196.
CCCCCCCCCCCCCCCCn1cc[n+](CC(C)=O)c1 was read as Peg3 prom inh 96*, CF NFkB block 67*, TROY signal inh 30, KKLEB tox -67*, TWEAK Fn14 block -16, HIF-2a block 56*, HIF-2a inh conf 64* and HIF-1a cs 106*.
Screening CCc1ccc(OC(C)C(=O)N(Cc2ccco2)C2CCS(=O)(=O)C2)cc1 (stereo unspecified) returned Peg3 prom inh 16, CF NFkB block 28, TROY signal inh 1, KKLEB tox 9, TWEAK Fn14 block 2 and HIF-2a block 4.
For O=C1C=CC(=O)N1CCCCCCCCCCN1C(=O)C=CC1=O the results were Peg3 prom inh 102*, CF NFkB block 74*, TROY signal inh 30, KKLEB tox -25, TWEAK Fn14 block 27, HIF-2a block 71*, HIF-2a inh conf 61* and HIF-1a cs 80*.
Cn1cc(CN2CCC(C(=O)NC(c3ccc(F)cc3)c3ccc4ccccc4n3)CC2)c2ccccc21 (stereo unspecified) was read as Peg3 prom inh 101*, CF NFkB block 7, TROY signal inh 8, KKLEB tox 0, TWEAK Fn14 block -19, HIF-2a block 92*, HIF-2a inh conf -3 and HIF-1a cs 106*.
N#Cc1c(NC(=O)CSc2ncn[nH]2)sc2c1CCCCC2 was read as Peg3 prom inh 24, CF NFkB block 18, TROY signal inh 46, KKLEB tox 23, TWEAK Fn14 block 75*, HIF-2a block 90*, HIF-2a inh conf 96* and HIF-1a cs 70*.
For O=C(NCc1cccnc1)C(=O)NCC1OCCCN1S(=O)(=O)c1ccc(F)cc1 (stereo unspecified) the results were Peg3 prom inh -5, CF NFkB block 17, TROY signal inh 14, KKLEB tox -2, TWEAK Fn14 block -3 and HIF-2a block 4.
For CC(=O)c1c(O)cc(=O)n(-c2ccccc2)c1-c1cccc2ccccc12 the results were Peg3 prom inh 9, CF NFkB block 5, TROY signal inh 0, KKLEB tox 7, TWEAK Fn14 block 3 and HIF-2a block -3.
Screening COc1ccc(N/N=C(\C#N)C(N)=O)cc1 returned Peg3 prom inh -27, CF NFkB block 0, TROY signal inh 1, KKLEB tox -6, TWEAK Fn14 block -39 and HIF-2a block -42.
O=C(Cn1ncc(Cl)c(Cl)c1=O)N1CCOCC1 was read as Peg3 prom inh 97*, CF NFkB block 48, TROY signal inh -2, KKLEB tox -10, TWEAK Fn14 block 81*, HIF-2a block 84*, HIF-2a inh conf -26 and HIF-1a cs 106*.

Assay outcomes (PubChem BioAssay)
